Compound activity: PubChem BioAssay, National Center for Advancing Translational Sciences (NCATS)
Rows were chosen to be rich in hits. Some 9.2% of all compounds tested hit in one or more screens of this group.
SMN2 splice enh = enhancers of SMN2 splice variant expression; AID 1458; hit rate 2.8% among 210,000; Potency, µM (top dose mostly 46.1 µM), inactives show at the highest dose activity change, positive = activation, usual class: activators; HEK293 SMN2-luciferase splicing reporter, luminescence, 30-36 h; note: % of control where 0% means no effect; nearly all actives have a fitted effect of over 55% in size
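HEK293 cells carry an SMN2 minigene-luciferase reporter in which exon 7 inclusion puts luciferase in frame. Cells were seeded at 2000 cells/well, attached for 10-12 hours, then exposed to compounds for 30-36 hours at 37C before ONE-Glo luminescence.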
NPC1 promoter act = activators of NPC1 promoter; Potency, µM (titrated, usually from 9.22 µM), inactives show at the highest dose activation, usual class: activators; hit rate 2.4% among 320,000; Huh7 NPC1 promoter luciferase reporter, 24 h; note: % of control where 0% means no effect; nearly all actives have a fitted effect of over 60% in size
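Cells: Huh7 expressing luciferase under the NPC1 promoter, 1500/well. Seeded 2 h, compound added, incubated 24 h at 37 °C. Luciferase reagent, 10 min ambient, then luminescence.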
ELG1 DNA repair = blocks ELG1-dependent DNA repair in HEK293T cells; HEK293T ELG1-luciferase reporter, luminescence, 16 h; DNA damage induced by 5-fluorouridine; Potency, µM (series often up to 46.1 µM), without a hit: at the highest dose activity change, negative = inhibition, most hits filed as inhibitors; hit rate 2.3% among 330,000; AID 504467; note: % is set by controls: 0 for no effect and ±100 for the full control effect; nearly all actives have a fitted effect of over 55% in size
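5-Fluorouridine DNA damage + compound/DMSO, 2,000 cells/well, 16 h, 37 °C/5% CO2. ONE-Glo, 30 min RT, luminescence. Readout = decrease in reporter signal.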
Rab9 prom act = activators of Rab9 promoter; Huh7 Rab9 promoter-luciferase reporter, luminescence, 24 h; Potency, µM (top dose mostly 9.22 µM), for inactives: top-dose activation, negative = inhibition, hits mostly activators; hit rate 2.8% among 320,000; AID 485297; note: % of control where 0% means no effect; nearly all actives have a fitted effect of over 60% in size
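Promoter activation is measured as luciferase luminescence in Huh7 cells stably transfected with a Rab9 promoter–luciferase construct, following 24 h compound exposure at 37 °C and 10 min reagent incubation at ambient temperature.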
ELG1 genotox = inducers of genotoxicity in HEK293T ELG1-luciferase cells. hit rate 1.3% among 330,000. Potency, µM (doses to about 46 µM), for inactives: at the highest dose activity change, positive = activation, hits mostly activators. AID 504466. HEK293T ELG1-luciferase reporter, luminescence, 16 h; note: % of control where 0% means no effect; nearly all actives have a fitted effect of over 60% in size
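Quantitative HTS format in 1536-well plates. HEK293T ELG1-luciferase reporter cells receive test compound and are incubated 16 hr at 37 °C, 5% CO2; ONE-Glo added, 30 min room temperature, then luminescence read.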
FLuc counter = counter-screen for miR-21 project: firefly luciferase inhibitors or activators. purified FLuc, Km substrates, luminescence inhibition. Potency, µM (top dose mostly 57.5 µM), without a hit: top-dose activity change, negative = inhibition, actives largely listed as inhibitors. hit rate 6.9% among 360,000. AID 588342;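 note: plate controls were vehicle for no effect and reference inhibitor for full effect; nearly all actives have a fitted effect of over 55% in size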
Target sequence (P08659 whole entry, looked up): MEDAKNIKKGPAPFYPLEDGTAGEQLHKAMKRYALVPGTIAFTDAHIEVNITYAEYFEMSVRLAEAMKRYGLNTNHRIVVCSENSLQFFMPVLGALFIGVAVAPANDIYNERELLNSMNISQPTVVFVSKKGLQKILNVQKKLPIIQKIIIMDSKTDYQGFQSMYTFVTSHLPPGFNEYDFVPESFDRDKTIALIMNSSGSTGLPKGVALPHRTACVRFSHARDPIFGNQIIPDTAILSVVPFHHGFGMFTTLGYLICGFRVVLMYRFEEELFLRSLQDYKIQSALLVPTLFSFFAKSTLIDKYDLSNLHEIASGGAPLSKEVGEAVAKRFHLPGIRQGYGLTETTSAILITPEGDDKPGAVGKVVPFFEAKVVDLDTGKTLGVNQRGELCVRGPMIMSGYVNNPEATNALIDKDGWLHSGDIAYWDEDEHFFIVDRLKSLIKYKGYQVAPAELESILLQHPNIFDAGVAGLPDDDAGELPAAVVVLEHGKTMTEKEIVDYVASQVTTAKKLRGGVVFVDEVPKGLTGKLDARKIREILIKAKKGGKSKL
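Purified P. pyralis luciferase (10nM final) with 10uM D-luciferin and 10uM ATP (Km levels) in 50mM Tris acetate pH 7.5, 10mM Mg acetate, 0.01% Tween-20, 0.05% BSA; qHTS 6-point titration, ~60 µM downward; luminescence read.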
The depositor's hits bear a star; ? = inconclusive; . = not tested or not shown; [ ] = dose if it differs, or a comment. Calls come from the whole dose curve; as a rule, active = well fitted curve in the direction sought with a large enough effect; inconclusive = small, poorly fitted or top-dose-only effect, or another doubt; inactive = no such curve, though single readings can be large; an effect the other way counts as inactive or inconclusive. Potency is the fitted concentration of half-maximal effect.

SMILES	SMN2 splice enh	NPC1 promoter act	ELG1 DNA repair	Rab9 prom act	ELG1 genotox	FLuc counter
O=C(NCc1cccnc1)C(=O)NCC1OCCN1S(=O)(=O)c1ccc(F)cc1 (centres undefined)	-14%	1%	9%	-6%	0%	1%
COc1cc(CC(=O)N(CC(C)C)C2CCS(=O)(=O)C2)cc(OC)c1OC (centres undefined)	.	.	5%	.	3%	.
O=C(CCC(=O)OCC(F)(F)C(F)F)Nc1ccccc1F	26%	-4%	-13%	-2%	1%	-1%
COc1cc(NC(=O)c2cc(-c3ccccc3)on2)cc(OC)c1OC	.	-3%	?	-3%	-8%	-2%
O=C(NC(=S)Nc1cc([N+](=O)[O-])ccc1O)c1ccc2c(c1)OCO2	.	0.32µM*	?	0.32µM*	1µM*	1.5µM*
COc1ccc(CNC(=O)CNC(=O)c2cccs2)c(OC)c1	.	0%	?	8%	4%	0%
CCCOc1ccc(/C=C2\SC(=S)N(CC3CCCO3)C2=O)cc1 (centres undefined)	-21%	-3%	-1%	7%	7%	9.5µM*
O=C(Nc1ccc(N2CCN(C(=O)c3ccco3)CC2)cc1)c1cc(Br)ccc1Cl	.	-19%	12µM*	-18%	-11%	.
O=C(Nc1nc2c(s1)CCc1ccccc1-2)c1ccco1	16µM*	?	?	?	11%	17µM*
CCOc1ccc(N2C(=O)C3ON(C)C(c4ccc([N+](=O)[O-])cc4)C3C2=O)cc1 (centres undefined)	.	-1%	-1%	-4%	-2%	3%
CN(C)C(=O)c1ccc(NC(=O)COc2ccc([N+](=O)[O-])cc2)cc1	2%	-6%	-9%	1%	-3%	-1%
CCCCOc1ccc(-c2nnc(N)s2)cc1	20%	28%	?	?	?	7.6µM*
CC(=O)Nc1ccccc1C(=O)C(=O)Nc1cccc(C(=O)NC2CC2)c1	0%[1.84 µM]	?	?	2.8µM*	13%	-11%
CN1CCN(C(=O)/C=C/c2cn(-c3ccccc3)nc2-c2ccc3c(c2)OCCO3)CC1	3%	-11%	10µM*	1%	-8%	-15%
CC(=O)c1cccc(NC(=O)c2cc(-c3ccc(C)cc3)on2)c1	?	?	?	?	4.6µM*	?
Cc1cc(C)cc(NC(=O)CN2C(=O)c3ccccc3Sc3ccc(C(=O)N4CCCC4)cc32)c1	.	.	.	.	.	-12%
Cc1sc2nc(SCC(=O)Nc3ccccc3F)[nH]c(=O)c2c1C	.	-5%	16%	0%	16%	-1%
COCCN1Cc2cccc(C(=O)Nc3ccc(-c4nc5ccccc5[nH]4)cc3)c2C1=O	-7%	-4%	?	20%	14%	-10%
CCCS(=O)(=O)N1CCCC(c2nc(-c3ccc(OC)cc3)no2)C1 (centres undefined)	-26%	-2%	?	-3%	1%	?
O=C(N/N=C/C=C/c1ccccc1[N+](=O)[O-])c1cc(-c2cccnc2)nc2ccccc12	-11%	3%	16µM*	0%	-7%	?
Cc1c(C(C)(C)O)[nH]c2ccc(C(F)(F)F)cc12	.	-1%	8%	8%	1%	-15%
Nc1ccc(N2CCN(c3ccc(Cl)c(Cl)c3)CC2)cc1	-34%	-4%	?	-4%	-5%	?
CCC1CCCCN1S(=O)(=O)c1ccc(C(=O)N(CCCN(C)C)c2nc3cc4c(cc3s2)OCO4)cc1 (centres undefined)	.	1%	-7%	16%	9%	7%
O=C(CCSc1nc(-c2ccc3c(c2)OCO3)cc(C(F)(F)F)n1)NCc1ccccc1	-17%	0%	?	-1%	7%	7%
CC(C)N(C(=O)[C@H]1C[C@H](CC(=O)NCCCn2ccnc2)C(=O)N2CCc3c([nH]c4ccc(Cl)cc34)[C@]12C)C(C)C	.	.	4%	.	1%	.
SMILES	SMN2 splice enh	NPC1 promoter act	ELG1 DNA repair	Rab9 prom act	ELG1 genotox	FLuc counter
CCN(CC)Cc1ccccc1Sc1ccccc1	12%	0%	-2%	2%	0%	3%
CCOC(=O)C(=CNc1cc(Cl)c(-c2ccco2)c(Cl)c1)C(=O)OCC	.	-2%	21µM*	-2%	-5%	?
CCOc1ccc(NC(=O)NCc2ccc3c(c2)OCO3)cc1	.	0%	-3%	17%	3%	0%
COc1ccc(-c2cn3c(C)c(C(=O)NC(C)C)sc3n2)cc1	-4%	24%	16%	?	15%	?
Cc1ccc(S(=O)(=O)NCc2ccccn2)c(C)c1C	.	-1%	?	0%	-2%	4%
CC(=O)c1ccc(NS(=O)(=O)c2ccc(Br)s2)cc1	-10%	.	.	.	.	?
CCCNC(=O)c1cc(-c2ccc3c(c2)OCO3)on1	.	0.63µM*	?	0.56µM*	?	3.8µM*
O=C(Nc1ccc(Cn2cccn2)cc1)c1ccc(COc2cccc(Br)c2)cc1	13µM*	0.56µM*	?	0.5µM*	?	15µM*
Cc1sc2ncnc(NCC(c3ccccc3)N(C)C)c2c1C (centres undefined)	.	2%	-3%	-11%	-2%	-1%
Cc1cccc2nc(CSc3ccccc3C(=O)O)cn12	.	28%	?	?	8%	15µM*
Cc1cc(C)nc(SCc2ccc(C(=O)NNC(=O)Nc3cccc(Cl)c3)cc2)n1	.	-1%	-22%	-5%	-5%	5%
Fc1ccc(-n2nnc(-c3cccnc3Cl)n2)cc1	.	1.6µM*	?	0.35µM*	5.8µM*	2.4µM*
Cc1ccccc1NC(=O)c1cc2ccccn2n1	.	3.5µM*	?	1.4µM*	?	3.4µM*
O=C(Nc1cccc(-c2cnc3ccccc3n2)c1)c1ccncc1	4%	1%	?	0%	2%	?
Cc1ccc(-n2ncc(-c3nnc(SCC(=O)NC4CCCC4)o3)c2N)cc1C	-17%	0%	12µM*	18%	-16%	?
Cc1nc2ccccn2c1-c1ccnn1S(=O)(=O)c1ccc(F)cc1	.	-19%	18µM*	-17%	-9%	-1%
O=c1c2ccccc2nc2c3ccccc3c(Cl)nn12	-65%	-8%	-2%	16%	3%	-1%
CC(C)(C)c1ccc(C(=O)Nc2cccc(C(=O)N3CCOCC3)c2)cc1	.	1.3µM*	?	0.89µM*	?	0.54µM*
CCOC(=O)c1ccccc1NC(=O)c1c(-c2ccccc2)noc1C	.	.	.	.	.	-18%
